From PubChem BioAssay (NCI)
The panel holds about 79,000 compounds, 15% with a hit somewhere; the sample as a whole holds those more often. A number with no mark means an inactive call. Calls of active or inactive are those of the source. No stated cut-off is given here; in the data, active means growth inhibition above about 70%; inactive means the rest.

Assays:
[1] = NCI Yeast Anticancer Drug Screen. Data for the rad52 strain (AID 147);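 further: 0% = growth of vehicle-treated control cultures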; settings: S. cerevisiae rad52 mutant growth inhibition, stronger effect = higher value
Summary of the method: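 Growth of repair-deficient yeast cells was compared between compound-treated and vehicle-treated cultures to give percent inhibition.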

[2] = NCI Yeast Anticancer Drug Screen. Data for the wt1 strain (AID 149);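 further: 0% = growth of vehicle-treated wt1 cultures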; settings: S. cerevisiae wt1 strain (SPY 50644) growth inhibition, stronger effect = higher value
Summary of the method: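 wt1 yeast, compound-treated; % growth inhibition vs vehicle control.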

[3] = NCI Yeast Anticancer Drug Screen. Data for the rad50EPP+ strain (AID 151);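 further: 0% = growth of vehicle-treated control cultures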; settings: S. cerevisiae rad50 mutant strain, stronger effect = higher value
Summary of the method: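 Measured: growth inhibition of rad50EPP+ yeast. Reference: vehicle-treated controls. Screen uses strains with defined genetic alterations in DNA damage repair or cell cycle control.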

[4] = NCI Yeast Anticancer Drug Screen. Data for the mgt1 strain (AID 153); settings: S. cerevisiae mgt1 mutant growth inhibition, stronger effect = higher value
Summary of the method: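 Compounds were applied to mgt1 mutant yeast, and growth was then compared against vehicle-treated control cultures to give percent inhibition.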

[5] = NCI Yeast Anticancer Drug Screen. Data for the mec2-1 strain (AID 157); settings: S. cerevisiae mec2-1 strain, stronger effect = higher value
Summary of the method: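 Compounds were applied to mec2-1 yeast cells. Their growth was then compared with that of vehicle-treated cultures to give growth inhibition.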

[6] = NCI Yeast Anticancer Drug Screen. Data for the rad14 strain (AID 159);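 further: 0% = growth of vehicle-treated control cultures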; settings: S. cerevisiae rad14 strain growth inhibition, stronger effect = higher value
Summary of the method: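 Test compounds were applied to a repair-deficient yeast strain. Its growth was then compared with that of cultures given vehicle alone, and inhibition was expressed relative to those controls.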

[7] = NCI Yeast Anticancer Drug Screen. Data for the sgs1 mgt1 strain (AID 161);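 further: 0% = growth of cultures given vehicle only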; settings: S. cerevisiae sgs1 mgt1 strain, stronger effect = higher value
Summary of the method: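 Compounds are added to genetically altered yeast, and growth is compared with cultures given vehicle alone to give percent inhibition.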

[8] = NCI Yeast Anticancer Drug Screen. Data for the CLN2oe strain (AID 163);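 further: 0% = growth of vehicle-only control cultures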; settings: S. cerevisiae CLN2oe strain, stronger effect = higher value
Summary of the method: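 Cells of an engineered yeast line with disturbed cell-cycle regulation are treated with compound. Inhibition of growth is then calculated relative to the vehicle-treated reference.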

[9] = NCI Yeast Anticancer Drug Screen. Data for the cln2 rad14 strain (AID 165);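 further: 0% = growth equal to vehicle treated cultures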; settings: S. cerevisiae cln2 rad14 strain, stronger effect = higher value
Summary of the method: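 Strain: cln2 rad14 yeast, altered in cell cycle control and DNA damage repair. Read-out: growth inhibition vs vehicle.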

[10] = NCI Yeast Anticancer Drug Screen. Data for the bub3 strain (AID 167); settings: S. cerevisiae bub3 mutant strain, stronger effect = higher value
Summary of the method: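 Yeast carrying a defined mutation is treated with each compound, and growth is compared with that of vehicle-exposed cells to give inhibition.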

[11] = NCI Yeast Anticancer Drug Screen. Data for the wt2 strain (AID 169);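 further: 0% = growth of vehicle-treated yeast cultures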; settings: S. cerevisiae wt2 strain growth inhibition, stronger effect = higher value
Summary of the method: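 Growth of compound-treated yeast is measured and expressed as inhibition relative to vehicle-only controls.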

[12] = NCI Yeast Anticancer Drug Screen. Data for the mlh1 strain (AID 171);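 further: 0% = growth of vehicle-treated control cultures of the same strain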; settings: S. cerevisiae mlh1 strain growth inhibition, stronger effect = higher value
Summary of the method: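 Test agents were incubated with yeast bearing a defined DNA damage repair or cell cycle control alteration; values are growth inhibition normalised to vehicle-treated cultures.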

[13] = NCI Yeast Anticancer Drug Screen. Data for the sgs1 strain (AID 173);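 further: 0% = growth of vehicle-only control cultures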; settings: S. cerevisiae sgs1 mutant, stronger effect = higher value
Summary of the method: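 Strain with an altered DNA repair or cell cycle pathway exposed to compound. Growth then measured. Value = inhibition versus vehicle control.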

[14] = NCI Yeast Anticancer Drug Screen. Data for the mlh1 rad18 strain (AID 175); settings: S. cerevisiae mlh1 rad18 strain growth inhibition, stronger effect = higher value
Summary of the method: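 A repair-deficient yeast strain is exposed to test compound, and growth is scored relative to vehicle-treated controls.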

[15] = NCI Yeast Anticancer Drug Screen. Data for the rad50 strain (AID 155);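 further: 0% = growth of vehicle-only cultures of the same strain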; settings: S. cerevisiae rad50 strain growth inhibition, stronger effect = higher value
Summary of the method: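 Genetically altered yeast (DNA repair pathway); compound treatment; growth inhibition vs vehicle ctrl.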

[16] = NCI Yeast Anticancer Drug Screen. Data for the rad18 strain (AID 177); settings: S. cerevisiae rad18 mutant growth inhibition, stronger effect = higher value
Summary of the method: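 DNA-repair-defective yeast; compound treatment; growth inhibition scored against vehicle.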

[17] = at 5.0 µM (retest, dose inferred, filed as 0.5)
[18] = at 50.0 µM (retest, dose inferred, filed as 5.0)

CCN1CCC(O)(c2ccc(Oc3ccc(Cl)cc3)cc2)C(C(=O)c2ccc(Oc3ccc(Cl)cc3)cc2)C1 (stereo not given)
growth inhibition ([1]; at 1.2 µM): -10%
growth inhibition ([1]; at 3.7 µM): -14%
growth inhibition ([1]; at 11.0 µM): -16%
growth inhibition ([1]; at 33.0 µM): -6%
growth inhibition ([1]; at 100.0 µM): 12%
growth inhibition ([2]; at 1.2 µM): -51%
growth inhibition ([2]; at 3.7 µM): -27%
growth inhibition ([2]; at 11.0 µM): -44%
growth inhibition ([2]; at 33.0 µM): -46%
growth inhibition ([2]; at 100.0 µM): -8%
growth inhibition ([3]; at 1.2 µM): -7%
growth inhibition ([3]; at 3.7 µM): 0%
growth inhibition ([3]; at 11.0 µM): 4%
growth inhibition ([3]; at 33.0 µM): -2%
growth inhibition ([3]; at 100.0 µM): 7%
growth inhibition ([4]; at 1.2 µM): 30%
growth inhibition ([4]; at 3.7 µM): 64%
growth inhibition ([4]; at 11.0 µM): 42%
growth inhibition ([4]; at 33.0 µM): 47%
growth inhibition ([4]; at 100.0 µM): 59%
growth inhibition ([5]; at 1.2 µM): 0%
growth inhibition ([5]; at 3.7 µM): 28%
growth inhibition [5, 17]: 68%
growth inhibition ([5]; at 11.0 µM): 26%
growth inhibition ([5]; at 33.0 µM): 1%
growth inhibition [5, 18]: -2%
growth inhibition ([5]; at 50.0 µM): 93.2% (active)
growth inhibition ([5]; at 100.0 µM): 8%
growth inhibition ([6]; at 1.2 µM): -4%
growth inhibition ([6]; at 3.7 µM): 16%
growth inhibition ([6]; at 11.0 µM): 11%
growth inhibition ([6]; at 33.0 µM): 21%
growth inhibition ([6]; at 100.0 µM): 45%
growth inhibition [7, 17]: 97% (active)
growth inhibition [7, 18]: 98% (active)
growth inhibition ([7]; at 50.0 µM): 89.2% (active)
growth inhibition ([8]; at 1.2 µM): 28%
growth inhibition ([8]; at 3.7 µM): 44%
growth inhibition ([8]; at 11.0 µM): 35%
growth inhibition ([8]; at 33.0 µM): 33%
growth inhibition ([8]; at 100.0 µM): 16%
growth inhibition [9, 17]: 23%
growth inhibition [9, 18]: 98% (active)
growth inhibition ([9]; at 50.0 µM): 87.5% (active)
growth inhibition ([10]; at 1.2 µM): 22%
growth inhibition ([10]; at 3.7 µM): 39%
growth inhibition [10, 17]: 87% (active)
growth inhibition ([10]; at 11.0 µM): 50%
growth inhibition ([10]; at 33.0 µM): 39%
growth inhibition [10, 18]: 98% (active)
growth inhibition ([10]; at 50.0 µM): 90.2% (active)
growth inhibition ([10]; at 100.0 µM): 51%
growth inhibition ([11]; at 1.2 µM): -21%
growth inhibition ([11]; at 3.7 µM): 35%
growth inhibition ([11]; at 11.0 µM): 5%
growth inhibition ([11]; at 33.0 µM): -13%
growth inhibition ([11]; at 100.0 µM): 23%
growth inhibition ([12]; at 1.2 µM): -1%
growth inhibition ([12]; at 3.7 µM): -4%
growth inhibition ([12]; at 11.0 µM): -8%
growth inhibition ([12]; at 33.0 µM): -4%
growth inhibition ([12]; at 100.0 µM): 0%
growth inhibition ([13]; at 1.2 µM): -27%
growth inhibition ([13]; at 3.7 µM): 63%
growth inhibition ([13]; at 11.0 µM): 20%
growth inhibition ([13]; at 33.0 µM): 11%
growth inhibition ([13]; at 100.0 µM): 33%
growth inhibition [14, 17]: 82% (active)
growth inhibition [14, 18]: 18%
growth inhibition ([14]; at 50.0 µM): 90.5% (active)

Nc1ccc(N=Nc2ccc(-c3ccc(O)cc3)cc2)c2ccc(S(=O)(=O)O)cc12
growth inhibition ([1]; at 1.2 µM): -3%
growth inhibition ([1]; at 3.7 µM): 2%
growth inhibition ([1]; at 11.0 µM): 17%
growth inhibition ([1]; at 33.0 µM): 39%
growth inhibition ([1]; at 100.0 µM): 54%
growth inhibition ([2]; at 1.2 µM): 0%
growth inhibition ([2]; at 3.7 µM): 1%
growth inhibition ([2]; at 11.0 µM): 6%
growth inhibition ([2]; at 33.0 µM): 10%
growth inhibition ([2]; at 100.0 µM): 15%
growth inhibition ([3]; at 1.2 µM): 7%
growth inhibition ([3]; at 3.7 µM): 25%
growth inhibition ([3]; at 11.0 µM): 67%
growth inhibition ([3]; at 33.0 µM): 79% (active)
growth inhibition ([3]; at 100.0 µM): 78% (active)
growth inhibition ([4]; at 1.2 µM): 1%
growth inhibition ([4]; at 3.7 µM): 0%
growth inhibition ([4]; at 11.0 µM): 3%
growth inhibition ([4]; at 33.0 µM): 6%
growth inhibition ([4]; at 100.0 µM): 12%
growth inhibition ([15]; at 1.2 µM): 1%
growth inhibition ([15]; at 3.7 µM): 1%
growth inhibition [15, 17]: 8%
growth inhibition ([15]; at 11.0 µM): 17%
growth inhibition ([15]; at 33.0 µM): 25%
growth inhibition [15, 18]: 57%
growth inhibition ([15]; at 50.0 µM): 82.9% (active)
growth inhibition ([15]; at 100.0 µM): 43%
growth inhibition ([5]; at 1.2 µM): 2%
growth inhibition ([5]; at 3.7 µM): 3%
growth inhibition [5, 17]: 15%
growth inhibition ([5]; at 11.0 µM): 8%
growth inhibition ([5]; at 33.0 µM): 14%
growth inhibition [5, 18]: 10%
growth inhibition ([5]; at 50.0 µM): 34.9%
growth inhibition ([5]; at 100.0 µM): 23%
growth inhibition [7, 17]: 1%
growth inhibition [7, 18]: 15%
growth inhibition ([7]; at 50.0 µM): 19.1%
growth inhibition ([8]; at 1.2 µM): 1%
growth inhibition ([8]; at 3.7 µM): 2%
growth inhibition ([8]; at 11.0 µM): 0%
growth inhibition ([8]; at 33.0 µM): -1%
growth inhibition ([8]; at 100.0 µM): -3%
growth inhibition [9, 17]: 45%
growth inhibition [9, 18]: 13%
growth inhibition ([9]; at 50.0 µM): 47.1%
growth inhibition ([11]; at 1.2 µM): -1%
growth inhibition ([11]; at 3.7 µM): 2%
growth inhibition ([11]; at 11.0 µM): 5%
growth inhibition ([11]; at 33.0 µM): 16%
growth inhibition ([11]; at 100.0 µM): 21%
growth inhibition ([12]; at 1.2 µM): 3%
growth inhibition ([12]; at 3.7 µM): 3%
growth inhibition ([12]; at 11.0 µM): 6%
growth inhibition ([12]; at 33.0 µM): -19%
growth inhibition ([12]; at 100.0 µM): 18%
growth inhibition ([13]; at 1.2 µM): 2%
growth inhibition ([13]; at 3.7 µM): 8%
growth inhibition ([13]; at 11.0 µM): 20%
growth inhibition ([13]; at 33.0 µM): 37%
growth inhibition ([13]; at 100.0 µM): 40%
growth inhibition [14, 17]: 5%
growth inhibition [14, 18]: 43%
growth inhibition ([14]; at 50.0 µM): 55.1%
growth inhibition ([16]; at 1.2 µM): -4%
growth inhibition ([16]; at 3.7 µM): 11%
growth inhibition ([16]; at 11.0 µM): 48%
growth inhibition ([16]; at 33.0 µM): 69%
growth inhibition ([16]; at 100.0 µM): 72% (active)
